Our source for the z-score values is PubChem BioAssay AID1347419 (Sanford-Burnham Center for Chemical Genomics, 2020).

SMILES strings stand for the structures. The whole screen tested about 99,000 compounds, of which about 820 (0.83%) were called active. The sample as a whole holds a higher share of actives than the screen did. Unmarked numbers belong to inactive results.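 How the source made its calls: active means Z-score of -3 or lower, scaled per plate to the spread of control and sample wells; inactive means z-score above -3.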

The target in this experiment is Protein-tyrosine kinase 2-beta (Homo sapiens) (UniProt Q14289). As to the kind of experiment: Pyk2 FERM oligomerization blockers – Q293 cells, FERM NanoBiT luminescence, HTS, primary screen (AID 1347419).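 Further: the deposit names both 25 µM and 10 µM; negative z-score means lost luminescence so less FERM oligomerization.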 To be noted: hits give low values. The arrangement: dose or concentration left out as unconfirmed.
Sequence of Protein-tyrosine kinase 2-beta (Homo sapiens) (Q14289 whole entry, looked up): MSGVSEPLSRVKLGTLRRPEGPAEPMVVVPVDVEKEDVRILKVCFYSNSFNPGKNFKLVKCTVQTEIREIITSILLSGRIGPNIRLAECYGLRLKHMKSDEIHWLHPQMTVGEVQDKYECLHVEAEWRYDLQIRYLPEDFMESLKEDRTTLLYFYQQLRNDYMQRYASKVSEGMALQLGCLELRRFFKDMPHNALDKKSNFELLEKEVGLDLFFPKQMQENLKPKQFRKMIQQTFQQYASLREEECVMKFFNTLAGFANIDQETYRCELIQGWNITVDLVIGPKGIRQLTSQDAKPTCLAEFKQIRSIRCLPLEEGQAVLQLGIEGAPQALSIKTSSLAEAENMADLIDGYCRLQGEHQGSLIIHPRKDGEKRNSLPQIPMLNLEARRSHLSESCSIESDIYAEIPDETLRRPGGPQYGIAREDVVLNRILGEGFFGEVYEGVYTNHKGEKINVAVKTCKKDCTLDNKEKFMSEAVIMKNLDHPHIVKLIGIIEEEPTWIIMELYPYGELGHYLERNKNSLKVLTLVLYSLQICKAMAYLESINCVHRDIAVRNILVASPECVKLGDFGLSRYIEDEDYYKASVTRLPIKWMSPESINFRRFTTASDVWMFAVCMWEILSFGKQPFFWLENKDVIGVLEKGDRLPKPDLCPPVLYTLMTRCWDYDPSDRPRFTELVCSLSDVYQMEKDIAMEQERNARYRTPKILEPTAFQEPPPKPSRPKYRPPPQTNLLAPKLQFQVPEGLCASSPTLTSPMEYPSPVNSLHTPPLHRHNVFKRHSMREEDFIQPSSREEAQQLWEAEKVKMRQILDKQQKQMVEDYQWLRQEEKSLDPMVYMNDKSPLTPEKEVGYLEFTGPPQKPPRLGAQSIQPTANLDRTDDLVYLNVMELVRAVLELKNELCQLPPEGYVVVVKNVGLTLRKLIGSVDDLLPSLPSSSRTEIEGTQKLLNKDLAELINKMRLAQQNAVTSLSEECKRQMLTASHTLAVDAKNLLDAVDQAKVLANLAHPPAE
As to `COc1cc(OC)nc(N/N=C(\c2ccccc2)c2ccncc2)n1`, the z-score was 2.22.
Regarding `COc1cccc(-c2ccc(C#N)c(SCC(=O)NCCc3ccc(Cl)cc3)n2)c1`, the z-score was -0.01.
Consider `COC(=O)c1ccc(C(=O)Nc2cc(Cl)ccc2Cl)cc1NC(=O)c1ccccc1C`, for which the z-score is 0.09.
In the case of `CN1/C(=c2/s/c(=C3/C(=O)N(c4ccccc4)NC3=Nc3ccccc3)n(C)c2=O)C(C)(C)c2ccccc21`, the z-score is -3.22 (active).
Under `CC(C)=C1C2CCC1C1C(=O)N(NC(=O)c3ccco3)C(=O)C21` (configuration not stated) stands 1.15; under `C=CCn1c(SCc2cccc(F)c2)nc2cc(C(=O)N3CCC(C(N)=O)CC3)ccc2c1=O`, -1.07; under `Cc1ccc(O)c(CCc2ccccc2)n1`, 0.72.
`c1ccc(-c2cc(-c3nnc4sc(-c5ccccn5)nn34)[nH]n2)cc1`: the z-score was -3.26 (active).
As for `Cc1ccnc(NC(=O)c2ccoc2C)c1`, the figure is 0.21; as for `Cc1nn(Cc2ccccc2)c2c1C(c1ccccc1)C(C#N)=C(N)O2` (configuration not stated), -3.32 (active).
Under `CCOc1ccc(NC(=O)CSc2nc3ccccc3c(=O)n2Cc2cccs2)cc1` stands 0.79; under `O=c1c(-c2ccc3c(c2)OCCO3)c(C(F)(F)F)oc2cc(O)cc(O)c12`, -1.19.
For `Cc1ccc(NC(=O)NC(=O)CSc2nnc(-c3ccc(OC(F)F)cc3)n2N)c(C)c1`, the z-score is -0.1.
As to `CCCc1nc2ccccc2c(C(=O)OCc2nnc(-c3cc(OC)c(OC)c(OC)c3)o2)c1CC`, the z-score was -3.12 (active).
For the molecule `Cc1ccc(Nc2nnc(SCC(=O)c3cc4ccccc4o3)s2)cc1C`, the z-score was -0.02.
On to `COc1ccc(-c2nnc(SCc3cccnc3)o2)cc1`, for which the z-score was -0.08.
`Cc1ccc2c(CC(=O)NCc3cccs3)coc2c1`: the z-score is -0.4.
As to `CC(C)CC(=O)NC(=S)Nc1cc(C(=O)O)ccc1Cl`, the z-score is 0.14.
Consider `CCOc1ccc(NC(=O)CCC(=O)N/N=C/c2ccc([N+](=O)[O-])s2)cc1`, for which the z-score was 0.19.
For `CNc1ccc(NC(C)=O)cc1[N+](=O)[O-]`, the z-score is -0.8.
With `COC(=O)c1cn(CC(=O)NCc2cccs2)c2ccccc12`, the z-score is -0.4.
In the case of `COc1ccc(-c2csc(NC(=O)CCCc3cccs3)n2)cc1`, the z-score is 0.83.
With `CC1=NN(Cc2ccccc2)C(=O)/C1=C/c1ccc(N(C)C)cc1`, the z-score is -1.29.
For the molecule `COC(=O)c1ccc(NC(=O)c2ccccc2NS(=O)(=O)c2ccccc2)cc1`, the z-score is -3.71 (active).
With `Cc1cc([N+](=O)[O-])ccc1NC1CCCC1`, the z-score is 0.61.
With `Cc1ccccc1-c1nnc(SCC(=O)NCc2ccc3c(c2)OCO3)n1C`, the z-score was 0.49.
With `COc1ccc(C(c2nnnn2Cc2cccs2)N2CCN(c3ccccc3)CC2)cc1OC` (configuration not stated), the z-score is -3.47 (active).
